Screen size: about 310,000 compounds; about 14,000 (4.5%) showed an effect of 50% or more. The effect is printed as a negative number. Shown is part of a subset that was picked to be rich in strong results.
molecular target: human ether-à-go-go-related gene (hERG) potassium channel (human, UniProt Q12809); experiment: primary screen, population patch clamp on CHO cells stably expressing hERG; higher = less effect of the substance
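Also: peak tail current of the secondary pulse compared with the same well before compound.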

Sequence of human ether-à-go-go-related gene (hERG) potassium channel (Q12809 whole entry, looked up): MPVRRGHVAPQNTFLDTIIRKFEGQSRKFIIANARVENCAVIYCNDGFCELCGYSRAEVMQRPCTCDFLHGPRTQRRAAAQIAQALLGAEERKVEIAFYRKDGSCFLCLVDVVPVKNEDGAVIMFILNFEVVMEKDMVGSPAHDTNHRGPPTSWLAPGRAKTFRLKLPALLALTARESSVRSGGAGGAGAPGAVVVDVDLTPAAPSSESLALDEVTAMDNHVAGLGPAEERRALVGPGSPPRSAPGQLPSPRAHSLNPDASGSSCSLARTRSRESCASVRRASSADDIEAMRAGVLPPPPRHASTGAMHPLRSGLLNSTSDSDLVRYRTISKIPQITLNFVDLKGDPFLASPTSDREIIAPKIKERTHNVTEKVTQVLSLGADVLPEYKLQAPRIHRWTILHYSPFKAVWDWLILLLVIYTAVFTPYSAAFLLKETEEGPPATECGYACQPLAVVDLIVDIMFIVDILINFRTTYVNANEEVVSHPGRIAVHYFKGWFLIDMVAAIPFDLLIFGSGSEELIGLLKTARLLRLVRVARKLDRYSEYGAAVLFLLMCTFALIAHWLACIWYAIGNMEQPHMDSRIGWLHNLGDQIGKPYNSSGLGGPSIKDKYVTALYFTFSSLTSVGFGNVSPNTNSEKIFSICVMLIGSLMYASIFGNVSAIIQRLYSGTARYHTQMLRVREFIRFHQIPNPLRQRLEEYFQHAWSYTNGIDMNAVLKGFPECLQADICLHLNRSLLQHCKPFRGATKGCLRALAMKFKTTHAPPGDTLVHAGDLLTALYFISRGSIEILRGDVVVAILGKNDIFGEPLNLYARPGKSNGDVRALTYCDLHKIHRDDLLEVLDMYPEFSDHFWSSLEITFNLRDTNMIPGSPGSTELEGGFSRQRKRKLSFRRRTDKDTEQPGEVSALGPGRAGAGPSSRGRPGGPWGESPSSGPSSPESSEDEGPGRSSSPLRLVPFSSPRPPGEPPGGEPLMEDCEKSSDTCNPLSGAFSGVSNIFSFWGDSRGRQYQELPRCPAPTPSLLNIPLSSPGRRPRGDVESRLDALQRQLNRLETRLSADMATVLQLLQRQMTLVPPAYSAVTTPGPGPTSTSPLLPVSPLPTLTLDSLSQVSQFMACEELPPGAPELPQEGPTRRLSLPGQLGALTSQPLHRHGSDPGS

Structure (SMILES) | hERG current change (%, negative = inhibition) at 10uM [%]
CC(NC1CCCCC1)C(O)C12CC3CC(CC(C3)C1)C2.Cl (centres unmarked) | -16.4
Cc1ccc(C(=O)Nc2nnc(-c3ccc(C(C)(C)C)cc3)s2)cc1 | 4.81
COCCNC(=O)C(c1cccc(OC)c1)N(C(=O)Cn1nnc2ccccc21)c1cccnc1 (centres unmarked) | 7.66
COC(=O)c1nn(-c2c(C)n(C)n(-c3ccccc3)c2=O)cc1O | 5.84
COCCNC(=O)c1cn(C)c2ccc(S(=O)(=O)N(C)C3CCCCC3)cc2c1=O | -27.7
Cc1ccc(C(=O)N2CCN(Cc3nc4sc5c(c4c(=O)[nH]3)CCCC5)CC2)cc1 | -76
CCOC(=O)C1CCN(c2nc3cc(OC)ccc3cc2C#N)CC1 | -16
C/C=C/c1cc(CN2CCN(c3ccccc3)CC2)c(O)c(OC)c1 | -32
COc1ccc(C(c2nnnn2Cc2ccccc2)N2CCN(C(=O)c3ccco3)CC2)cc1OC.Cl (centres unmarked) | -19.9
COc1ccc(S(=O)(=O)N2CCCOC2CNC(=O)C(=O)NC2CCCC2)cc1 (centres unmarked) | 4.51
O=[N+]([O-])c1ccccc1/C=C/CN1CCCCC1 | -6.44
CC1(C)C(=O)Nc2ccccc2N1C(=O)COC(=O)CSc1ccc(F)cc1 | -2.24
O=C1C2CC=CCC2C(=O)N1c1n[nH]c(Cc2ccccc2)n1 (centres unmarked) | 2.31
Cc1ccccc1-c1nc(SCc2ccccn2)c2c(=O)n(C)c(=O)n(C)c2n1 | 28.7
Fc1ccc(OCCOCCN2CCNCC2)cc1.O=C(O)C(=O)O | 6.98
CCOc1ccc(S(=O)(=O)NCCC(=O)NCc2ccco2)cc1 | -0.369
CCn1cc(C(=O)OC)c(=O)c2cc(S(=O)(=O)N(C)C3CCCCC3)ccc21 | -28.4
O=C(CN(Cc1ccccc1)C(=O)CCC(=O)Nc1ccccn1)NCCc1ccccc1 | -52.4
Cc1ccc(S(=O)(=O)c2nc(NCCN(C)C)sc2Cl)cc1 | -69.5

Structure (SMILES) | hERG current change (%, negative = inhibition) at 10uM [%]
O=C1OC(c2ccc(Br)cc2)=N/C1=C\N1CC2CC(C1)c1cccc(=O)n1C2 (centres unmarked) | -45.2
C/C(=N\NC(=O)CCC(=O)O)c1c(-c2ccccc2)c2cc(Br)ccc2[nH]c1=O | 6.72
Cc1cc(NC(=O)CCN2CC(C)OC(C)C2)ccc1Br.Cl (centres unmarked) | -7.73
COc1cccc(C(=O)Nc2cnn(C(C)C)c2)c1 | 9.94
COCCCn1c(C23CC4CC(CC(C4)C2)C3)n[nH]c1=S | -5.2
CN1CCc2c(sc3c2C(=O)NC(c2ccc4c(c2)OCO4)N3)C1 (centres unmarked) | -16.5
CCOC(=O)C1CCCN(Cc2cc(=O)oc3cc(C)c(C)cc23)C1 (centres unmarked) | -19.3
Cc1ccc(N(C(=O)CCC(=O)Nc2ccccn2)C(C(=O)NC(C)C)c2ccc(F)cc2)cc1 (centres unmarked) | 21.4
COc1cc(/C=C(\C#N)c2nn(CCO)c(N)c2C#N)cc(OC)c1OC | 12.5
CCn1c(SCC(=O)Nc2cc(NC(C)=O)ccc2OC)nnc1-c1ccccn1 | 4.03
CCCCn1c(CCNC(=O)CCC)nc2ccccc21 | -7.83
CCOC(=O)c1cnc2ccc(OCC)cc2c1NCc1cccnc1.Cl | -77.4
Cc1ccc(Cn2c(N3CCN(C)CC3)nc3c2c(=O)[nH]c(=O)n3C)cc1 | -14.9
COCC(=O)N(C)CC1CCCN(CCc2ccccc2OC)C1 (centres unmarked) | 7.26
CNCc1ccccc1Sc1ccc(OC)c(OC)c1.O=C(O)/C=C\C(=O)O | -18.3
COc1ccccc1NC(=O)C(C)N1CCN(C/C=C/c2ccccc2)CC1 (centres unmarked) | -74.5
O=C(/C=C/c1cccc([N+](=O)[O-])c1)NCCSCc1c(Cl)cccc1Cl | -11.9
Cc1occc1-c1nnc(SCC(=O)NC2CCCC2)n1C | 15.5
Cc1nc(N2CCN(Cc3ccccc3)CC2)nc2c1C(=O)CC(C)C2 (centres unmarked) | -5.32

Structure (SMILES) | hERG current change (%, negative = inhibition) at 10uM [%]
Cn1c(-c2ccccc2)cnc1NCc1ccccc1 | -21.3
COc1cc([N+](=O)[O-])ccc1NC(=O)NCC1CCN(Cc2ccc(Cl)cc2)CC1 | -60.9
CN(CCOc1cccc2ccccc12)Cc1ccccc1.O=C(O)C(=O)O | 0.659
Cc1cccc(C)c1NS(=O)(=O)c1ccc(NC(=O)c2ccc(Cl)c([N+](=O)[O-])c2)cc1 | 13.9
N#Cc1ccc(NC(=O)COC(=O)CCNS(=O)(=O)c2ccccc2)cc1 | -34.4
Cc1cccc(-c2nnc(SCc3ccc(C#N)cc3)n2Cc2ccco2)c1 | -89
N#CCCn1cc(C(=O)Nc2ccccc2Cl)c(-c2ccc([N+](=O)[O-])cc2)n1 | -64.4
CC1(C)CN(c2ccc(N3CC(C)(C)C3=O)cc2)C1=O | 4.66
Oc1ccccc1-c1nc(NCC2CCCO2)c2ccccc2n1 (centres unmarked) | 19
CCN(CC(=O)NCc1cccs1)C(=O)/C=C/c1ccc(C)cc1 | -29.4
COc1ccc(C(=O)NN/C(C)=C/C(=O)c2ccccc2)cc1 | 4.41
CCN(Cc1ccccc1)S(=O)(=O)c1ccc(C(=O)N(CCCN(C)C)c2nc3cc4c(cc3s2)OCO4)cc1.Cl | -45.2
CCN(CC)CCOC(=O)c1ccc(Cl)cc1Cl.Cl | -55.4
CCC1CCCCN1C(=O)CSc1nc(N)c(NC(=O)c2ccc(OC)c(OC)c2)c(=O)[nH]1 (centres unmarked) | 4.63
COc1ccccc1C(=O)Nc1ccc(OC(C)C(=O)N2CCOCC2)cc1 (centres unmarked) | 1.1
Cc1ccc(CN2C(=O)C(C)Nc3ncnc(N4CCN(c5ccccn5)CC4)c32)cc1.O=C(O)C(F)(F)F (centres unmarked) | -56.1
CCOC(=O)NC(N(O)c1cccc(Cl)c1)C(Cl)(Cl)Cl (centres unmarked) | -74.2
Cl.OC(CN1CCCCC1)CN(c1ccccc1)c1ccccc1 (centres unmarked) | -63.2
